Here are results for 27 compounds from PubChem BioAssay AID504332 (National Center for Advancing Translational Sciences (NCATS), 2011).

The whole screen tested about 350,000 compounds, of which about 31,000 (8.9%) were called active. Entries that show only a call come without a potency. Roughly 15% stayed inconclusive and do not appear here. For the sample, actives were picked, then their nearest neighbours and some compounds at random. Values without a mark were called inactive. Calls come from the whole dose curve; as a rule, active = well fitted inhibition curve with a large enough effect; inconclusive = small, poorly fitted or top-dose-only effect; inactive = no such curve, though single readings can be large or run the other way.
Potency is the fitted concentration of half-maximal effect.

Chain of Histone-lysine N-methyltransferase EHMT2 (Homo sapiens) (Q96KQ7 913-1193 limits assumed): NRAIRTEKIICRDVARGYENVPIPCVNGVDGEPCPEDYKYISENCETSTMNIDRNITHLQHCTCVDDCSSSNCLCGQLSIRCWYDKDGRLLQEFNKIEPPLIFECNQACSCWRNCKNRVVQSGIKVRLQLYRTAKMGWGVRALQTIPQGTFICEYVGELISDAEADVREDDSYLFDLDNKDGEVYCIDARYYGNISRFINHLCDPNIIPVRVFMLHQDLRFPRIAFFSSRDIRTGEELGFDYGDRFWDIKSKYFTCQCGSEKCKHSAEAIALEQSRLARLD

The target of the experiment is Histone-lysine N-methyltransferase EHMT2 (Homo sapiens) (UniProt Q96KQ7). Kind of experiment: qHTS Assay for Inhibitors of Histone Lysine Methyltransferase G9a. Note: nearly all actives have a fitted effect of over 75% in size. To be noted: G9a H3K9 monomethylation, AlphaScreen, 2 h; series mostly up to 59 µM. In outline:
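AlphaScreen read-out: biotin-H3K9 peptide (500 nM) methylation by 20 nM enzyme with 20 uM SAM, 2 h at room temperature after 15 min compound preincubation; anti-monomethyl H3K9 antibody plus donor/acceptor beads, 10 min dark.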
(In general: Quantitative high-throughput screening tests each substance at several concentrations.)
With `Cc1cccc(OP(=O)(Nc2c(C)n(C)n(-c3ccccc3)c2=O)Oc2cccc(C)c2)c1`, the Potency entry was “inactive”.

Take `Cn1c2cc(B(O)O)sc2c2cnn(Cc3ccccc3F)c(=O)c21`: the activity, negative = inhibition was 0.244% [at 12.7 µM].

Regarding `CC(C)(C)c1ccc(S(=O)(=O)N2CCN(C(=O)c3cc(-c4ccc(Br)cc4)n[nH]3)CC2)cc1`, the Potency entry is “inactive”.

Consider `O=C(O)Cc1sc(-c2ccccc2)nc1-c1cccs1`, for which the activity, negative = inhibition was -42.8% [at 102 µM].

For `COc1ccc2c(c1)cc1n2CCN=C1NN`, the Potency was 39.8 µM (active).

For `COc1cccc(-c2cc(C(=O)Nc3ccc(C)cc3)[nH]n2)c1`, the Potency entry was “inactive”.

In the case of `CCCCCc1c(C)nc(N2CCN(Cc3ccc4c(c3)OCO4)CC2)[nH]c1=O`, the Potency result is “inactive”.

For `COc1ccc(CNc2nc(-c3ccc(Cl)cc3)nn2C(=O)c2ccccc2)cc1`, the Potency entry is “inactive”.

As to `O=C(CN1CCN(Cc2ccccc2)CC1)NC(c1ccccc1)c1ccccc1`, the Potency entry is “inactive”.

Take `Cc1ccc(-c2nc(CS(=O)(=O)CC(=O)NCc3ccccc3Cl)c(C)o2)cc1`: the Potency entry was “inactive”.

Turning to `Cc1c(C)c(C)c2[nH]c(=S)[nH]c2c1C`, the Potency was 1.12 µM (active).

Take `CCOC(=O)C1=C(C)Nc2sc(C(=O)c3ccc(Br)cc3)c(N)c2C1c1ccc(C(=O)OC)cc1` (configuration not stated): the activity, negative = inhibition is 0.599% [at 12.7 µM].

Consider `CCN1CCN(CCCCOc2ccccc2F)CC1`, for which the Potency is 10 µM (active).

Regarding `COCCNC(=O)c1ccc(S(=O)(=O)c2ccc(Cl)cc2)c(NC(C)=O)c1`, the Potency entry was “inactive”.

`CNC(=O)CN1C(=O)c2cccnc2Sc2ccccc21`: the Potency result was “inactive”.

As for `CCN(CC)CCNC(=O)Cn1ncc2c3ccccc3n(Cc3ccccc3C)c2c1=O`, the Potency entry is “inactive”.

In the case of `Cc1ccc2nc(NC(=O)CSc3nc(=O)n(CCCN(C)C)c4c3CCC4)sc2c1`, the Potency is 39.8 µM (active).

On to `CCn1c(CN2CCC(C)CC2)nc2cc(NC(=O)c3ccccc3[N+](=O)[O-])ccc21`, for which the Potency result is “inactive”.

`Cc1c(Cl)cccc1NC(=O)C1CCCN(c2ncnc3onc(C)c23)C1` (configuration not stated): the Potency entry was “inactive”.

On to `O=C(c1ccc(Cn2cc([N+](=O)[O-])cn2)o1)N1CCCC1`, for which the Potency result was “inactive”.

Take `Cc1cccc(NC(=O)c2cccc(C(=O)Nc3cccc(C)c3C)n2)c1C`: the Potency was 50.1 µM (active).

Turning to `Cc1ccn2c(Nc3ccc4c(c3)OCCO4)c(-c3ccc(C)s3)nc2c1`, the Potency entry was “inactive”.

For the compound `O=C(Nc1ccc(F)c([N+](=O)[O-])c1)C1CC(=O)N(Cc2ccccc2)C1` (configuration not stated), the Potency entry is “inactive”.

Consider `Cc1nn(CC(=O)NC2CCCCC2)c(=O)c2cccn12`, for which the Potency result was “inactive”.

As for `CCS(=O)(=O)c1nc(S(=O)(=O)c2ccc(C)cc2)c(NCc2ccc(Cl)cc2)s1`, the Potency result is “inactive”.

With `COc1ccccc1CNc1nc(-c2c(C)noc2C)nc2ccccc12`, the activity, negative = inhibition was -6.92% [at 0.501 µM].

Take `O=C(C[n+]1cc(-c2ccc(Cl)c(Cl)c2)n2c1CCC2)c1cccs1`: the Potency result is “inactive”.
